Screening results as filed in PubChem BioAssay.
FAS-TE inh: FAS thioesterase domain inhibitors, primary screen, biochemical, fluorescence intensity, uHTS | Fatty acid synthase (Homo sapiens), P49327 | 360,000 tested, 0.67% active | recombinant FAS-TE, OMFH fluorogenic substrate, fluorescence endpoint | inhibition, % at 15 µM;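 active = compounds whose normalised, plate-corrected inhibition of enzyme fluorescence in the single-dose primary screen is 50% or more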;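 also: 0% = DMSO with enzyme and 100% = substrate without enzyme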
Cardio protect: cardioprotection against H2O2-induced cell death, primary screen, uHTS, H9c2 cells, ATPLite luminescence. protection from H2O2 cell death, % at 20 µM. H9c2 cardiomyocytes, H2O2 injury protection, 2 h. AID 588492, 2011. 360,000 tested, 0.63% active;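 active = compounds giving at least 50% protection of heart cells from peroxide-induced death in the single-dose screen, raw or plate-pattern-corrected value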;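 also: 0% = DMSO wells with peroxide and 100% = DMSO wells without peroxide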
CR mimetic SO: reduction of superoxide in aged yeast, primary screen, HTS; S. cerevisiae aged cells, superoxide DHE fluorescence; active compounds read low; superoxide response (% of plate mean), % at 10 µM; 330,000 tested, 0.18% active;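 active = superoxide response under a set limit, about three screen SD below normal, cut at about 65% in these data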;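 also: yeast aged for seven days with compound at 30 °C before DHE staining; 100% = average MFI of all compound-treated wells on the plate with controls excluded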
SUMO Mot1 rescue: yeast Mot1-301 growth rescue at high temperature, primary screen, SUMOylation pathway inhibitor project, S. cerevisiae, ATP luminescence, 38.5C | S. cerevisiae Mot1-301 growth rescue; percent above DMSO median, 100 means doubled | growth rescue, % at 18.8 µM | 320,000 tested, 1% active | AID 2716, 2010;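 active = every valid replicate shows activation above 250% relative to neutral control wells; inactive = the rest, any valid replicate at or below 250%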;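 also: OY570 slx delta 5 strain wells were the positive control but not used for scaling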
aDG glyco up: activators of alpha-DG glycosylation, primary screen, uHTS, Pro5-aDG cells, AlphaScreen; alpha-DG glycosylation AlphaScreen (IIH6); 0% Pro5, 100% B10-LARGE cell signal; activation, % at 10 µM; 360,000 tested, 0.22% active; AID 624168, 2012;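 active = activation of at least 8% versus controls, or a plate z-score of at least 8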;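 also: Pro5 are CHO cells carrying HIG-tagged alpha-DG that lacks glycosylation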
MPTP inh: mitochondrial permeability transition pore inhibitors, primary screen, biochemical, isolated mouse mitochondria, absorbance; Ca2+ swelling absorbance, 30 min; inhibition, % at 10 µM; 360,000 tested, 1.4% active; AID 602449, 2012;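 active = inhibition of 50% or more, scaled per plate between neutral and stimulator controls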;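 also: 0% = DMSO wells given calcium and 100% = 1 mM EGTA wells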
FAS-TE inh conf: FAS thioesterase domain inhibitors, confirmation, biochemical, fluorescence intensity, single concentration. shares compounds with FAS-TE inh. recombinant FAS-TE, OMFH fluorogenic substrate. inhibition, % at 15 µM. 2,300 tested, 45% active. AID 624325, 2012;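 active = compounds inhibiting the enzyme by at least 50% at 15 µM in any one of the replicates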;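 also: 0% = enzyme with DMSO only and 100% = wells lacking enzyme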
* = called active by the depositor; · = not tested or not shown. Only some compounds are listed: those with a hit (about 3.8% of all), similar ones and a draw of the others.

SMILES | FAS-TE inh | Cardio protect | CR mimetic SO | SUMO Mot1 rescue | aDG glyco up | MPTP inh | FAS-TE inh conf
COc1ccc2c(c1)[C@H]1[C@H](CO2)[C@H](c2ccccc2)[C@]2(C)C(=O)Nc3ccc(Cl)cc3C(=O)N12 | 86.0* | -5.7 | · | · | 0.3 | 1.7 | 39.0
CCCCC(CC)C(=O)Nc1cc([N+](=O)[O-])ccc1F (stereo not given) | 79.3* | -5.0 | 91.8 | 9.8 | 0.0 | 2.8 | 70.8*
COc1ccc(CN2CCNC(=O)C2CC(=O)NCCc2nc(C)c(C)s2)c(OC)c1 (stereo not given) | -0.6 | -1.5 | 101.0 | 157.0 | 0.0 | -0.3 | ·
CCOc1ccc(NC(=O)c2ccc(Cl)c(NC(=O)c3ccco3)c2)cc1 | -0.6 | -1.7 | 98.0 | 8.5 | 0.0 | 0.8 | ·
COC(=O)[C@@]1(Cc2ccc(OC)cc2)[C@H]2c3cc(C(=O)N4CCCC4)n(CCc4ccc(OC)c(Br)c4)c3C[C@H]2CN1C(=O)c1ccccc1 | 73.3* | · | · | · | -0.2 | -1.9 | 14.6
Cc1ccccc1C(=O)NNC(=O)c1ccncc1 | -4.4 | 0.3 | 103.0 | 11.3 | -0.2 | -0.2 | ·
CCOC(=O)c1c(-c2ccccc2)csc1NC(=O)CCN1C(=O)c2ccccc2C1=O | -3.0 | 6.5 | 95.6 | -11.7 | 0.0 | 1.0 | ·
COc1ccc(/C=C(\NC(=O)c2ccc([N+](=O)[O-])cc2)C(=O)NCCN2CCOCC2)cc1 | 64.3* | 4.3 | 119.2 | 4.1 | 2.2 | 0.1 | 73.4*
C[C@@]12C(=O)Nc3cc(F)ccc3C(=O)N1[C@H]1c3cc(Br)ccc3OC[C@@H]1[C@@H]2c1ccccc1 | 80.4* | -3.2 | 70.7 | 301.6 | 0.0 | -0.7 | -2.2
CCO[C@H]1OC(C(=O)NCc2ccccc2)=C[C@@H](C2CCCCC2)[C@@H]1CCCO | 57.2* | -1.4 | 98.2 | 258.5 | 0.4 | -1.6 | 63.3*
O=C(N/C(=C\c1ccco1)C(=O)N1CCOCC1)c1ccc([N+](=O)[O-])cc1 | 17.2 | 1.4 | 99.0 | -1.0 | 0.0 | -1.4 | ·
O=C(CNc1cc(S(=O)(=O)N2CCCC2)ccc1OCC(F)(F)F)Nc1ccc(SC(F)F)cc1 | 65.1* | -21.4 | 97.7 | 1.0 | 0.7 | 14.1 | 56.5*
COc1ccccc1NC(=O)c1ccccc1S(=O)(=O)c1ccc([N+](=O)[O-])cc1 | 53.9* | 2.7 | 103.9 | 15.8 | -0.2 | 0.4 | 62.6*
O=C(Nc1ccc(Cl)cc1Cl)C1=Cc2ccccc2OC1 | 15.1 | -21.4 | 96.2 | -11.8 | 0.5 | -0.4 | ·
Cc1ccc(S(=O)(=O)Nc2ccccc2C(=O)N2CCCCC2)cc1 | -5.2 | -3.2 | 101.6 | -5.1 | 0.2 | -1.0 | ·
Cc1c(C)c2ccc(OCC(=O)Nc3ccc(S(N)(=O)=O)cc3)c(C)c2oc1=O | -3.0 | -8.0 | 109.4 | -0.5 | -0.1 | 0.9 | ·
CC(C)(C)NC(=O)c1ccc(COc2ccc(Cl)cc2Cl)o1 | 65.2* | -12.3 | 93.6 | 58.9 | 0.4 | 0.6 | 20.6
CCOC(=O)c1c2c3c(cccc3[nH]c1=O)C(=O)c1ccccc1-2 | -4.7 | 15.7 | 99.3 | -3.0 | -0.2 | -2.3 | ·
O=C(Cn1cc([N+](=O)[O-])nc1[N+](=O)[O-])N1CCN(c2ccccc2)CC1 | 2.7 | 3.9 | 130.0 | -9.1 | 2.7 | 0.7 | ·
C[C@H](CO)N1C[C@H](C)[C@H](CN(C)S(=O)(=O)c2ccc(Cl)cc2)OCc2ccccc2-c2c(n(C)c3ccccc23)C1=O | 69.1* | -18.3 | · | · | 0.3 | -1.1 | 28.2
C/C(=N\Nc1ccccn1)c1ccc(S(=O)(=O)NCc2ccco2)cc1 | 53.7* | -0.3 | 100.1 | -13.5 | -0.2 | -2.1 | 40.2*
CC1CCN(S(=O)(=O)c2ccc3c(c2)c(=O)c(C(=O)NCc2ccco2)cn3C)CC1 | 71.0* | -8.3 | 113.0 | -11.2 | -0.4 | -0.2 | 80.2*
Cc1ccc(NC(=O)Cn2nc(-c3ccco3)ccc2=O)cc1Cl | 50.3* | -0.7 | 88.0 | 2.1 | -0.2 | -1.0 | 33.4
